According to ChEMBL document CHEMBL1961873, “Compounds: GSK PKIS; Assays: Nanosyn kinase panel” (2012):

How the values were obtained:
[1] = target: Protein kinase C gamma type (Homo sapiens) (UniProt P05129); conditions: at 1 µM;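 also: each value is an averaged percent inhibition of the enzyme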
[2] = target: T1, Protein kinase C iota type (Homo sapiens) (UniProt P41743); conditions: at 0.1 µM
T1 sequence (whole entry): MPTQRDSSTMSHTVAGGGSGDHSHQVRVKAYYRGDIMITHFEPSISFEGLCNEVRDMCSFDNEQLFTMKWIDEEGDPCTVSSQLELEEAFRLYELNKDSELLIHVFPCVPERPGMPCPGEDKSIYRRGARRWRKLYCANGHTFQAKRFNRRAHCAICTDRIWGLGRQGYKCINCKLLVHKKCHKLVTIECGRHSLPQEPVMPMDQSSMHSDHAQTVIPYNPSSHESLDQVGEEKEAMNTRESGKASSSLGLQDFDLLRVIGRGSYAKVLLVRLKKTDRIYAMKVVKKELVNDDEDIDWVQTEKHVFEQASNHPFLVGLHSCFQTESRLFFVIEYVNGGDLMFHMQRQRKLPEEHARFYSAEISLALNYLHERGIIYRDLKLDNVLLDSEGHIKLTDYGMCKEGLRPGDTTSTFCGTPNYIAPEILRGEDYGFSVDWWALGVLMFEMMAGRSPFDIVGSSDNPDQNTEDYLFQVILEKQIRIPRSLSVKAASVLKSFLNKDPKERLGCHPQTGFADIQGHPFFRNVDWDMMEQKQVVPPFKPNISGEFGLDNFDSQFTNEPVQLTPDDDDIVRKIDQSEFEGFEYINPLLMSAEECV

[3] = target: T1, Protein kinase C iota type (Homo sapiens); conditions: at 1 µM
[4] = target: Protein kinase C theta type (Homo sapiens) (UniProt Q04759); conditions: at 0.1 µM
Protein kinase C theta type (Homo sapiens), sequence (Q04759 whole entry, looked up): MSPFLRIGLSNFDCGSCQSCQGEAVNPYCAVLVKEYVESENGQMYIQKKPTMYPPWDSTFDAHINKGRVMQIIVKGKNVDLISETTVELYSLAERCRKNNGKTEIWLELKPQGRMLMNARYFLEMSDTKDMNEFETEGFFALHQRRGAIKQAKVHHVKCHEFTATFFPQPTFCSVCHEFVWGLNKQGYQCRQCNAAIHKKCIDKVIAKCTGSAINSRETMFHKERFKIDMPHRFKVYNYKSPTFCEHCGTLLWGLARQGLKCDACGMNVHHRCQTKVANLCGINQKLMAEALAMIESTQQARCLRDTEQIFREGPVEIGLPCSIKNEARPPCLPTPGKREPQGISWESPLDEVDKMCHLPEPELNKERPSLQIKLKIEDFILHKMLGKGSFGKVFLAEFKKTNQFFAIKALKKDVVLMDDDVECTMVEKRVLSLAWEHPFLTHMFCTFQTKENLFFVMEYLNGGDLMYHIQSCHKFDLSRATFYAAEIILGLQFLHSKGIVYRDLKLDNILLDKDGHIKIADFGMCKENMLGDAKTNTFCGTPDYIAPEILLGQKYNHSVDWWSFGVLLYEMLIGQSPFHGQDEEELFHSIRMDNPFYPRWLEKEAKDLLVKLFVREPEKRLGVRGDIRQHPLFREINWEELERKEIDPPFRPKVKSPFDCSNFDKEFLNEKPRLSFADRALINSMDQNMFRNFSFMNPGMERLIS

[5] = target: Protein kinase C theta type (Homo sapiens) (UniProt Q04759); conditions: at 1 µM
[6] = target: Protein kinase C beta type (Homo sapiens) (UniProt P05771); conditions: at 0.1 µM
Protein kinase C beta type (Homo sapiens), sequence (P05771 2-671 limits assumed): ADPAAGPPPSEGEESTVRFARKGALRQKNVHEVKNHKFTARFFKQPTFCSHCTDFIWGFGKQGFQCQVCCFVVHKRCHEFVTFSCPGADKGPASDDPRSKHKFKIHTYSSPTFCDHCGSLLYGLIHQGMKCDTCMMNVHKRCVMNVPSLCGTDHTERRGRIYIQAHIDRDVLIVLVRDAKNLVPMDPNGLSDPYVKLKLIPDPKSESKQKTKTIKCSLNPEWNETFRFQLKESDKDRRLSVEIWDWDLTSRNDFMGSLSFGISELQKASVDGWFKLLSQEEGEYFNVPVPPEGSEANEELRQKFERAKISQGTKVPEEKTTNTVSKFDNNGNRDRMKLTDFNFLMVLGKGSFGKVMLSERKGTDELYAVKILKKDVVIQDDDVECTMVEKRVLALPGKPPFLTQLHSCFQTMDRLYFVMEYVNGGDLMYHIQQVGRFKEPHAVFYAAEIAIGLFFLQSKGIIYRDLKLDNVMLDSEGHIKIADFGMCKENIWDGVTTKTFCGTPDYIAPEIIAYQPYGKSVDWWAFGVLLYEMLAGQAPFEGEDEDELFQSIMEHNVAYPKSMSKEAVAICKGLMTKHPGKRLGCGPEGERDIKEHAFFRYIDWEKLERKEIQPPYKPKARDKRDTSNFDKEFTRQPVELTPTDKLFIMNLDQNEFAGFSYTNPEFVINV

[7] = target: Protein kinase C beta type (Homo sapiens) (UniProt P05771); conditions: at 1 µM
[8] = target: T2, Serine/threonine-protein kinase D1 (Homo sapiens) (UniProt Q15139); conditions: at 0.1 µM
T2 sequence (whole entry): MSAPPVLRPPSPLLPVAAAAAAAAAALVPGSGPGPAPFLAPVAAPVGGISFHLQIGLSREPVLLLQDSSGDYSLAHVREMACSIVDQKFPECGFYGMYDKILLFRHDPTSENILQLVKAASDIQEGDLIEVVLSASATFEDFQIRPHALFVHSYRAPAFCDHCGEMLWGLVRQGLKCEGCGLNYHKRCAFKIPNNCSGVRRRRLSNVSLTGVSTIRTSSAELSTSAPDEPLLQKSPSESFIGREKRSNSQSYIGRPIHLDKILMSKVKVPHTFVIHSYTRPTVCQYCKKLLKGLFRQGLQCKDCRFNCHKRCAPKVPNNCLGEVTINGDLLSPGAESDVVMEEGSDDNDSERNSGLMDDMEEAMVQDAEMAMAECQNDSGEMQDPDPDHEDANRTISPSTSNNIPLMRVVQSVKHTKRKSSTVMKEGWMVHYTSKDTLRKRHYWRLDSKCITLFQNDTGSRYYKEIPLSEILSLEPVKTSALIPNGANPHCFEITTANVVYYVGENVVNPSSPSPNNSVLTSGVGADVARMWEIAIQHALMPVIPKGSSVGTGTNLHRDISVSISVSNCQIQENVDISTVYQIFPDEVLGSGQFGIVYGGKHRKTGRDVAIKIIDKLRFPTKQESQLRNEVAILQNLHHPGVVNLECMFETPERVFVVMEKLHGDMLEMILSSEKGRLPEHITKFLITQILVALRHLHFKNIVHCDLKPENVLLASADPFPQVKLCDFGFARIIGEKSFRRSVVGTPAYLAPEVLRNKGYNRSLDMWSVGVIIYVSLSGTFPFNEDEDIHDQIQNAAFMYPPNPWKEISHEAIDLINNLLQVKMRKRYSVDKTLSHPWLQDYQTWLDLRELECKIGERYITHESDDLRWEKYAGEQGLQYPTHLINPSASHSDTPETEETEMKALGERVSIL

[9] = target: T2, Serine/threonine-protein kinase D1 (Homo sapiens); conditions: at 1 µM
[10] = target: T3, Serine/threonine-protein kinase D2 (Homo sapiens) (UniProt Q9BZL6); conditions: at 0.1 µM
T3 sequence (whole entry): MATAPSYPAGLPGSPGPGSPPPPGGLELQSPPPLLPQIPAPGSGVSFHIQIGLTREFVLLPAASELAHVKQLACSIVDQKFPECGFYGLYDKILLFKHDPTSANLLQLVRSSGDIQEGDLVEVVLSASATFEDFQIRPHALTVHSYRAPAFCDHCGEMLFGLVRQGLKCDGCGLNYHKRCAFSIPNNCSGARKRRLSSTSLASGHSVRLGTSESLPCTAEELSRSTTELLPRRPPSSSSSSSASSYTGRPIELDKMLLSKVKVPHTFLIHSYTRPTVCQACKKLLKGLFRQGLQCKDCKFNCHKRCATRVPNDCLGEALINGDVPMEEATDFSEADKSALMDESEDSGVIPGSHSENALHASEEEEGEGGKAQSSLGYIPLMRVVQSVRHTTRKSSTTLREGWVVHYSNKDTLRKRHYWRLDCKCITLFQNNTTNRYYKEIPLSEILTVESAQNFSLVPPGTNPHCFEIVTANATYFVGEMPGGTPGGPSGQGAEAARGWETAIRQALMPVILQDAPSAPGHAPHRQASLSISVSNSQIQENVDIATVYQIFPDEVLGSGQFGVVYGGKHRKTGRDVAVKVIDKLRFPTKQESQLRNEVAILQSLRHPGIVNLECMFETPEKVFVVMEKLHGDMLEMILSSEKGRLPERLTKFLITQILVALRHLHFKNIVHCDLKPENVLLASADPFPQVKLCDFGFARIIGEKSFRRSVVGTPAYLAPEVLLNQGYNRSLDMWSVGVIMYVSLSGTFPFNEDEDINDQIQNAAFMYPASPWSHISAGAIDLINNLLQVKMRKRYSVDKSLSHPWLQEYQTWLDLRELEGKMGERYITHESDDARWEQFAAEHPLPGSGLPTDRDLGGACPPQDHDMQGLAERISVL

[11] = target: T3, Serine/threonine-protein kinase D2 (Homo sapiens); conditions: at 1 µM
[12] = target: T4, Serine/threonine-protein kinase D3 (Homo sapiens) (UniProt O94806); conditions: at 0.1 µM
T4 sequence (whole entry): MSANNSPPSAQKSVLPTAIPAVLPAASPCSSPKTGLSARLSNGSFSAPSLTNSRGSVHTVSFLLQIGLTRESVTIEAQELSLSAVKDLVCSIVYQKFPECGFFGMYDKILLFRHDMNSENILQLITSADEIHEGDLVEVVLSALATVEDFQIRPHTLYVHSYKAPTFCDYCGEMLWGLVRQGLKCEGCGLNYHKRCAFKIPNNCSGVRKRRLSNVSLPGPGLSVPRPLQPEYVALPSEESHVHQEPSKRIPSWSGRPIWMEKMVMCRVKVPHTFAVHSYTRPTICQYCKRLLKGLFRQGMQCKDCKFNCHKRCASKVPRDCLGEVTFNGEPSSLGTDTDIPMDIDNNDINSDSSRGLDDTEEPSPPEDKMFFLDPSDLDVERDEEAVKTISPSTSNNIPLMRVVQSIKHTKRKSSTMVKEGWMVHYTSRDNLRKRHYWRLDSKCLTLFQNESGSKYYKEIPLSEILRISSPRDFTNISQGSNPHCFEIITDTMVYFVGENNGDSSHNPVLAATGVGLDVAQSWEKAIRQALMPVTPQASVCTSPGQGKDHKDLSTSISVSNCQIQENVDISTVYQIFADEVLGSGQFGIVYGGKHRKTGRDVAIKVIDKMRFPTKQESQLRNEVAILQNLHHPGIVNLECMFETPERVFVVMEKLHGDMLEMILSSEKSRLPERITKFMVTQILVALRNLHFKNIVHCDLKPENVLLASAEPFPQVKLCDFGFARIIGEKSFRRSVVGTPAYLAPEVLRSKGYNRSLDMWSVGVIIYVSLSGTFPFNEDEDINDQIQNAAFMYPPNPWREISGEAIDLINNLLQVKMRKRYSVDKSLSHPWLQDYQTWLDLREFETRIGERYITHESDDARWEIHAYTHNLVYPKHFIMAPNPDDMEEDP

[13] = target: T4, Serine/threonine-protein kinase D3 (Homo sapiens); conditions: at 1 µM
[14] = target: T5, cGMP-dependent protein kinase 1 (Homo sapiens) (UniProt Q13976); conditions: at 0.1 µM
T5 sequence (whole entry): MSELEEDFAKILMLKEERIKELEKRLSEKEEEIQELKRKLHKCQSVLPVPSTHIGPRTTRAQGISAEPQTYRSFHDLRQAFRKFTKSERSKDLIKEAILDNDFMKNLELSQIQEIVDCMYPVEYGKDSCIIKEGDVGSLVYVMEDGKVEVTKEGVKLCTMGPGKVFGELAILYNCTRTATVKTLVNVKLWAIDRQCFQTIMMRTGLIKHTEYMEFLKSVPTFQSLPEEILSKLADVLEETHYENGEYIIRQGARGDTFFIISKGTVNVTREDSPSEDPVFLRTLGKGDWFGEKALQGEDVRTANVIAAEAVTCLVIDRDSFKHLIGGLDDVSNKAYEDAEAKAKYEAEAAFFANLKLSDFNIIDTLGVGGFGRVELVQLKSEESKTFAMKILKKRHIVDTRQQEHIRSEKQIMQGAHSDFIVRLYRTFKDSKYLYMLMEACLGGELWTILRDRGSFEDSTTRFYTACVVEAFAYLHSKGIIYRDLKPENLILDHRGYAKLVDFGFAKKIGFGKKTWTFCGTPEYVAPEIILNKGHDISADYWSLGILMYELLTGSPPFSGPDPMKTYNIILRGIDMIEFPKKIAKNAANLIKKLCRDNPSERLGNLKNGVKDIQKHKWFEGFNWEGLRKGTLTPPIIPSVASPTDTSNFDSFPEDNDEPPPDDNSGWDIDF

[15] = target: T5, cGMP-dependent protein kinase 1 (Homo sapiens); conditions: at 1 µM
[16] = target: T6, cGMP-dependent protein kinase 2 (Homo sapiens) (UniProt Q13237); conditions: at 0.1 µM
T6 sequence (whole entry): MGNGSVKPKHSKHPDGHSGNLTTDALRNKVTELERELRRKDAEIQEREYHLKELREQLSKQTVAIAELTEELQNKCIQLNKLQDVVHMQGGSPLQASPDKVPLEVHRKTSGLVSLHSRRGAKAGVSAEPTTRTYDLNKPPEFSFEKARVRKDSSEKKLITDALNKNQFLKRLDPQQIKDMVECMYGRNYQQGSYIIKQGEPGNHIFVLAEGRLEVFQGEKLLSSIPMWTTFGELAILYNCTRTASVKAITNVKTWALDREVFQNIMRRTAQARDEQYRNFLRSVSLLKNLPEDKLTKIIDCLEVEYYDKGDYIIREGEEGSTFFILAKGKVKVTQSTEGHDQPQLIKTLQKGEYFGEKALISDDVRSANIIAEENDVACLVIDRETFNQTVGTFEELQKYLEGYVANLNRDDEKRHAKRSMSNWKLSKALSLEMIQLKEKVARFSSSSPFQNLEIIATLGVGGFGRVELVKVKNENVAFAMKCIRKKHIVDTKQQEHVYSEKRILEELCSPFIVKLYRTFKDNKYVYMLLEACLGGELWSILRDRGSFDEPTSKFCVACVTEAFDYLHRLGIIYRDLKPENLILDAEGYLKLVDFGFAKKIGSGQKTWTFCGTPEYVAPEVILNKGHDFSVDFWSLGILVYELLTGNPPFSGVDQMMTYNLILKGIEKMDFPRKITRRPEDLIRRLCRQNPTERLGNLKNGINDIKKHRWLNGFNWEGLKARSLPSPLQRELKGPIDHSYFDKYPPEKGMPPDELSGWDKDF

[17] = target: T6, cGMP-dependent protein kinase 2 (Homo sapiens); conditions: at 1 µM
[18] = target: T7, cAMP-dependent protein kinase catalytic subunit PRKX (Homo sapiens) (UniProt P51817); conditions: at 0.1 µM
T7 sequence (whole entry): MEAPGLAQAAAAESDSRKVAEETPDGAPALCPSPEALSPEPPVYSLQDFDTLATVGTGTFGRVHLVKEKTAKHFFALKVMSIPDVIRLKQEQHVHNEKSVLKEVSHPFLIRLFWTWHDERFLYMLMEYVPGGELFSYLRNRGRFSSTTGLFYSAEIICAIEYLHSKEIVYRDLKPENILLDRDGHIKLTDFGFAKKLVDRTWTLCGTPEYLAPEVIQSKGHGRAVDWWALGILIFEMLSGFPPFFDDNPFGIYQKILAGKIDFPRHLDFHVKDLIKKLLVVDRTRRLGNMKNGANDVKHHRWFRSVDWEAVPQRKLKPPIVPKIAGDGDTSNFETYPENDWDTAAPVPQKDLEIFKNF

[19] = target: T7, cAMP-dependent protein kinase catalytic subunit PRKX (Homo sapiens); conditions: at 1 µM
[20] = target: Rho-associated protein kinase 1 (Homo sapiens) (UniProt Q13464); conditions: at 0.1 µM;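 also: values are mean percent inhibition of ROCK1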
Rho-associated protein kinase 1 (Homo sapiens), sequence (Q13464 2-1354 limits assumed): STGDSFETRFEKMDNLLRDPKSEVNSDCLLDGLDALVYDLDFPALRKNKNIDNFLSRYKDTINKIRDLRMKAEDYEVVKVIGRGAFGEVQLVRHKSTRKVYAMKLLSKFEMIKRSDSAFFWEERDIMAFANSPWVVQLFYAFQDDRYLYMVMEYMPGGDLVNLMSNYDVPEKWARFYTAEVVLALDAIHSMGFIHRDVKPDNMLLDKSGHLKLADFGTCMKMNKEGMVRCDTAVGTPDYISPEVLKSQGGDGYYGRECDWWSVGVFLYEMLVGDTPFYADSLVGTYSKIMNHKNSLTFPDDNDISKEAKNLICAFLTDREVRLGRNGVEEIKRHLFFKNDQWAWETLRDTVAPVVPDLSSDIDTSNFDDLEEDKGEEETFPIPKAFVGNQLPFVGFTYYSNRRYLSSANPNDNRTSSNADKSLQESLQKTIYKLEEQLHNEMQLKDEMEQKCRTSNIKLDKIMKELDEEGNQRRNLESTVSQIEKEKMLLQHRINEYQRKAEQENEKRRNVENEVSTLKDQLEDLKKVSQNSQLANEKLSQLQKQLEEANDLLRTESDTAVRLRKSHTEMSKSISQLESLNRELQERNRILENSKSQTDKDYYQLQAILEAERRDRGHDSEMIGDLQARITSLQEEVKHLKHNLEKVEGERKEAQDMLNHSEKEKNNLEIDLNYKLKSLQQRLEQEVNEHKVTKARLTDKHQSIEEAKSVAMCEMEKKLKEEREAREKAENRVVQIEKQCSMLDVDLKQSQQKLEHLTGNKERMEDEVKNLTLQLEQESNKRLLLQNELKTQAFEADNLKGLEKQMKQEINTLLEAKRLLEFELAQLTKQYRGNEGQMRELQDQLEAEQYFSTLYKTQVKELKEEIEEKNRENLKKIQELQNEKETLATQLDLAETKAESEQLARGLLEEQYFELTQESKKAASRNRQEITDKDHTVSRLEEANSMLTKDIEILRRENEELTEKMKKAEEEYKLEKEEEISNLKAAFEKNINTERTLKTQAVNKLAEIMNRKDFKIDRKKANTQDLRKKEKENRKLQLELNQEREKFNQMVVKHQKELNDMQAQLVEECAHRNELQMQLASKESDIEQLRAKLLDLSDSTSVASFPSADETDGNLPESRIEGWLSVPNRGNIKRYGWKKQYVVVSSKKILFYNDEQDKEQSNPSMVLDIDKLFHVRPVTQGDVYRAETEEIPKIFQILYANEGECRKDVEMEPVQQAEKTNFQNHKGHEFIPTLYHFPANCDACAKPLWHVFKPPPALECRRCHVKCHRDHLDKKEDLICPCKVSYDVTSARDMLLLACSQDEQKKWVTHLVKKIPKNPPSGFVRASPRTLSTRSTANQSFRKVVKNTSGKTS

Row | Compound | inhibition [1] | inhibition [2] | inhibition [3] | inhibition [4] | inhibition [5] | inhibition [6] | inhibition [7] | inhibition [8] | inhibition [9] | inhibition [10] | inhibition [11] | inhibition [12] | inhibition [13] | inhibition [14] | inhibition [15] | inhibition [16] | inhibition [17] | inhibition [18] | inhibition [19] | inhibition [20]
1 | COc1ccc(-c2ccc3c(NC(=O)C4CC4)n[nH]c3n2)cc1 | 2.95% | 0.3% | -0.23% | 1.39% | 2.97% | 0.8% | 0.48% | 2.32% | 1.39% | 1.92% | 1.69% | 1.45% | 1.7% | 1.26% | 1.97% | 0.63% | 0.65% | 1.66% | 3.81% | 0.53%
2 | Fc1ccc(-c2nc3n(c2-c2ccncc2)CCS3)cc1 | 0.85% | 2.39% | 2.4% | 1.87% | 1.91% | 1.53% | 4.27% | 0.84% | 4.16% | 2.09% | 3.85% | 1.34% | 3.94% | 3.66% | 4.28% | 2.32% | 3.35% | 1.54% | 1.87% | 1.14%
3 | Fc1ccc(-c2ncn(C3CCNCC3)c2-c2ccnc(Oc3ccc(Oc4ccccc4)cc3)n2)cc1 | 4.82% | 1.22% | 2.19% | 1.9% | 3.54% | 2.63% | 12.4% | 5.08% | 8.65% | 4.63% | 5.64% | 5.21% | 7.01% | 4.81% | 7.25% | 3.21% | 4.62% | 2.43% | 3.21% | 2.39%
